PNC inhibitor – inhibitors of perinucleolar compartment assembly; PC3M PTB-GFP, PNC prevalence imaging, 16 h; hits give low values; activity change (PNC), negative = inhibition, % at 10 µM; 140,000 compounds, 3.1% hits;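 active = readout at or below -70, meaning at least 70% loss of cells showing the perinucleolar compartment, a nuclear body marking cancer cells; inconclusive = readout between -30 and a set limit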;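 also: plate controls were DMSO wells for no effect and camptothecin positive control wells for full effect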
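PC3M cells stably expressing PTB-GFP, 750–1000 cells/well, treated 16 h at 37 °C with compound (23 nl of library stock), in duplicate. After paraformaldehyde fixation and Hoechst stain, imaged at 20x; PNC prevalence scored by image analysis.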
CBFb-RUNX1 inh – CBF-beta/RUNX1 interaction disruption; Q01196+Q13951; AlphaScreen CBFb-His/RUNX1-biotin binding, biochemical; Potency, µM (top dose mostly 59.8 µM), for the others: at the top dose activity, negative = inhibition, usual class: inhibitors; 230,000 tested, under 10 active; AID 1477; also: % of control where 0% means no effect
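His-tagged CBF-beta and biotinylated RUNX1 (30 nM each) were premixed 20 min at room temperature, exposed to compound for 15 min, then given nickel-chelate and streptavidin AlphaScreen beads (50 ng each). After 90 min, AlphaScreen signal was read.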
HPGD inh – HPGD (human) dehydrogenase inhibition; P15428; purified HPGD, NADH fluorescence kinetic, PGE2 substrate; Potency, µM, for the others: at the top dose activity change, negative = inhibition, usual class: inhibitors; 150,000 compounds, 4.3% hits; active = well fitted inhibition curve with a large enough effect, not every such curve was filed as active; inconclusive = small, poorly fitted or top-dose-only effect, or another doubt; inactive = no such curve, though single readings can be large or run the other way; also: potency is read from the fitted curve at half-maximal effect; % is scaled to controls: 0 for no effect and ±100 for the full control effect
Target sequence (P15428 whole entry, looked up): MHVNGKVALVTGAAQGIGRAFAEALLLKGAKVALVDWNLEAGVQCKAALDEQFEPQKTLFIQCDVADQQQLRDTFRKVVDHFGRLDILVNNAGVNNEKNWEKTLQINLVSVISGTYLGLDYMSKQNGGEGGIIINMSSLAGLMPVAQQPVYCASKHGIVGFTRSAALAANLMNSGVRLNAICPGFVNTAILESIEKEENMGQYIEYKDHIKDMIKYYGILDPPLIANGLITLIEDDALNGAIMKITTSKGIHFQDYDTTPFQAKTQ
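NADH formation kinetics: reaction with 30 uM PGE2 and 1 mM NAD+ (final), 20 nM enzyme, Tris-HCl pH 8 with Tween 20, after 15 min compound preincubation at room temperature. Fluorescence change, last versus first of five reads.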
HTT cytoprotect – Huntington cell model cytoprotection by ATP luminescence. PC12 HTT-Q103 induced, cytoprotection, ATP luminescence, 40 h. Potency, µM (top dose mostly 56.4 µM), without a hit: cytoprotection (ATP increase), usual class: activators. 230,000 compounds, 0.14% hits; also: potency is read from the fitted curve at half-maximal effect; % of control where 0% means no effect; nearly all actives have a fitted effect of over 45% in size
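Cells were plated at 1500 per well in phenol red-free DMEM with 5% equine and 5% calf serum. Tebufenozide (100 nM final) and compounds were added, then ATPlite reagent, and luminescence was read.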
HTT aggregate – mutant huntingtin aggregation inhibition. PC12 HttQ103-GFP aggregates, Acumen cytometry, 40 h. Potency, µM (highest dose often 46.1 µM), for inactives: top-dose activity change, negative = inhibition, usual class: inhibitors. 220,000 compounds, 1.1% hits; also: potency is read from the fitted curve at half-maximal effect; % is scaled to controls: 0 for no effect and ±100 for the full control effect; nearly all actives have a fitted effect of over 60% in size
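Aggregates are detected as GFP objects 1–25 µm with signal 6 STDEV over background in lysates of induced PC12 cells. These carry Huntingtin exon 1 with 103 glutamines fused to GFP under an ecdysone promoter; compounds titrated.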
ALDH1A1 inh – blocks purified human ALDH1A1 activity | P00352 | Purified ALDH1A1, NADH fluorescence, propionaldehyde substrate | Potency, µM (doses to about 75.3 µM), without a hit: at the top dose activity, negative = inhibition, most hits filed as inhibitors | 220,000 compounds, 7.3% hits | AID 1030; active = well fitted inhibition curve with a large enough effect, not every such curve was filed as active; inconclusive = small, poorly fitted or top-dose-only effect, or another doubt; inactive = no such curve, though single readings can be large or run the other way;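 also: potency is read from the fitted curve at half-maximal effect; plate controls were no enzyme wells and a reference inhibitor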
Target sequence (P00352 whole entry, looked up): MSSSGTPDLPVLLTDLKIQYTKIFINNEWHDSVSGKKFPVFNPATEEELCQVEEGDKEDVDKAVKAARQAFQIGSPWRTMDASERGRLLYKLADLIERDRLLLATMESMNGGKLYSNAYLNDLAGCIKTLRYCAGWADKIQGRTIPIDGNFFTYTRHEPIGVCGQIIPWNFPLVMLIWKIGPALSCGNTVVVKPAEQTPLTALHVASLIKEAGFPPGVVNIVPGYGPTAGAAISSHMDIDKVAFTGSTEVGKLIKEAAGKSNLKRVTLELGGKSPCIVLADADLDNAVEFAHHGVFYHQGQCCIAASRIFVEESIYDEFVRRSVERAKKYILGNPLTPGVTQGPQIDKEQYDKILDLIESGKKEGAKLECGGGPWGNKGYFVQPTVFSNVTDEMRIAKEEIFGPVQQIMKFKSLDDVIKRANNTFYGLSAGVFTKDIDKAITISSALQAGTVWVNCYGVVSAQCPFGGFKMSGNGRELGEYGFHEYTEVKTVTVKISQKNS
The depositor's hits bear a star; ? = inconclusive; nt = not tested or not shown; [ ] = dose if it differs, or a comment. Hits are enriched below; roughly 11% of the tested compounds scored in any of these assays. Unless noted, calls follow the shape of the dose curve; as a rule, active = well fitted curve in the direction sought with a large enough effect; inconclusive = small, poorly fitted or top-dose-only effect, or another doubt; inactive = no such curve, though single readings can be large; an effect the other way counts as inactive or inconclusive.

SMILES | PNC inhibitor | CBFb-RUNX1 inh | HPGD inh | HTT cytoprotect | HTT aggregate | ALDH1A1 inh
CCN(CC)c1nc(C)nc2c1sc(=S)n2C | nt | 7% | nt | -46% | -29% | -4%
Cc1nc(N(C)C)c2sc(=S)n(Cc3ccccc3)c2n1 | nt | -11% | nt | -39% | -6% | 6.3µM*
COc1ccc(C2Nc3ccccc3C(=O)N2Cc2ccco2)cc1CN1C(=O)c2ccccc2C1=O (centres undefined) | -5 | -22% | -6% | -23% | 1%[9.22 µM] | -8%
CN(CC(=O)O)CC(=O)O | nt | nt | 0% | 13%[10 µM] | nt | -1%[13.5 µM]
O=c1[nH]n(-c2cccc3cccnc23)c(=O)c2ccccc12 | -4 | -12% | 25µM* | 18% | 3% | 1%
O=C(CSc1nc2ccccc2s1)Nc1cc(S(=O)(=O)N2CCOCC2)ccc1O | -4 | -17% | 13µM* | -24%[10 µM] | -2% | 1%
CS(=O)(=O)c1ccc(/C=N\NC(N)=S)cc1 | nt | nt | -11% | -9%[10 µM] | nt | ?
COC(=O)[C@@H]1C[C@H]1[C@@H](NC(=O)Oc1ccc(F)cc1)c1ccccc1 | nt | 9% | -6% | 12% | nt | 7.9µM*
CCOC(=O)CC1C(=O)NCCN1S(=O)(=O)c1cc(Cl)c(Cl)cc1Cl (centres undefined) | -98* | 1% | 2% | 1% | 4% | -3%
C=CCNC(=O)C(=O)N/N=C/c1cccc(Br)c1 | nt | 3% | nt | nt | nt | 5%
O=C(c1ccc(Cl)cc1)C1CCCN(Cc2ccc(Oc3ncccn3)cc2)C1 (centres undefined) | nt | -5% | nt | -37% | ? | 28µM*
CCNc1ncc2nc(-c3cccc(C#N)c3)c(=O)n(CCC#N)c2n1 | nt | nt | -6% | 10% | nt | ?
C=CCN1CCN(C(c2ccc(OC)c(OC)c2)c2nnnn2C(C)(C)C)CC1 (centres undefined) | ? | 4% | nt | -5% | 1% | 2%
Cc1ccc(-c2nnc(SCC(=O)N3c4ccccc4NC(=O)C3(C)C)n2N)cc1 | 26 | 14% | -9% | 1% | -3% | -10%
O=c1c2cc(NC(=S)NCCCN3CCC(Cc4ccccc4)CC3)ccc2nc2n1CCCCC2 | nt | -16% | nt | -32% | -27% | -7%
Cc1ccc(N2NC(=O)/C(=C/c3ccc(-c4ccc(Cl)c(C(=O)O)c4)o3)C2=O)cc1C | nt | ? | nt | 13%[10 µM] | 2%[9.22 µM] | ?
CO[C@@H]1COC(=O)[C@H](COCc2ccccc2)NC(=O)C/C=C\[C@@H](C)[C@H](OC)COC(=O)[C@@H](C)NC(=O)C/C=C\[C@H]1C | nt | 5%[13.1 µM] | nt | 0%[10 µM] | nt | 3%[13.5 µM]
O=C(c1cccs1)N1CCN(c2nnc(-c3ccccc3)c3ccccc23)CC1 | nt | -6% | nt | -3%[10 µM] | -7%[9.22 µM] | ?
Nn1c(SCC(=O)NC2CCCCC2)nnc1C1CC1 | ? | 16% | -10% | 27% | 9% | 24µM*
S=C(NCCN1CCOCC1)Nc1ccccc1Cl | ? | -4% | -12% | -13%[10 µM] | 26% | -1%
CC/C(=N/OC(=O)c1cccc(C)c1)C(=O)c1cccs1 | nt | -2% | nt | -9% | 5% | ?
CC(=O)Nc1ccn(C2CC3OCC(NC(=O)C(Cc4ccccc4)NC(=O)OC(C)(C)C)C3O2)c(=O)n1 (centres undefined) | nt | -9% | nt | nt | nt | nt
CC[C@H](C)[C@H](NC(=O)[C@H](Cc1ccc(O)cc1)NC(=O)[C@@H](NC(=O)[C@H](CCCN=C(N)N)NC(=O)[C@@H](N)CC(=O)O)C(C)C)C(=O)N[C@@H](Cc1cnc[nH]1)C(=O)N1CCC[C@H]1C(=O)O | nt | 9% | nt | nt | nt | nt
Nc1cc(S(N)(=O)=O)ccc1SSc1ccc(S(N)(=O)=O)cc1N | nt | nt | 5µM* | -9%[10 µM] | nt | 2µM*
Cc1cccc2sc(NC(=O)c3ccc(NS(=O)(=O)c4cccs4)cc3)nc12 | -84* | -29% | ? | -21%[10 µM] | 2% | ?
SMILES | PNC inhibitor | CBFb-RUNX1 inh | HPGD inh | HTT cytoprotect | HTT aggregate | ALDH1A1 inh
COc1ccc(OCCCC(=O)NCC(C)C)cc1 | ? | 5% | 25µM* | -9% | -3% | 5%
O=C(NC1CC1)c1cccc(Nc2ccc(-c3ccc4c(c3)OCCO4)nn2)c1 | 6 | 0% | 28µM* | -130%[10 µM] | ? | ?
CCOC(=O)C1(CC)NC(c2ccco2)C2C(=O)N(CC)C(=O)C21 (centres undefined) | ? | 9% | -14% | -6%[10 µM] | 2% | 10%
C=CCN1C(=O)C(Cc2ccc(OCC)cc2)S/C1=N\N=C\c1cccs1 (centres undefined) | 13 | 7% | -13% | 6% | 3%[9.22 µM] | 4.5µM*
O=C(/C=C/c1ccco1)Nc1ccc(C(=O)N2CCOCC2)cc1 | 14 | -10% | 18µM* | 21%[0.074 µM] | -15% | ?
CC1(C)CC(=O)C(/C=N/c2ccccn2)=C(O)C1 | -17 | 5% | -18% | -5% | 22µM* | 14µM*
Cn1c(=O)cc(SCC(=O)NCC2CCCO2)c2ccc(Cl)cc21 (centres undefined) | -11 | -4% | 14µM* | -42%[10 µM] | 3% | -8%
CN(Cc1ccccc1)C(=O)CSc1cc(=O)n(C)c2ccccc12 | nt | 4% | nt | -43% | 7% | 12%
CC(C)(C)C1CCc2c(sc(NC(=O)C3CC=CCC3C(=O)O)c2C#N)C1 (centres undefined) | ? | 2% | 16µM* | nt | 5% | 7.1µM*
O=C(O)/C=C\C(=O)Nc1cc(O)ccc1[N+](=O)[O-] | nt | 8% | nt | -38%[10 µM] | -43%[9.22 µM] | nt
CCCCCCCCCCCCCCCCCCNC(=O)OCC(COP(=O)([O-])OCC[n+]1ccsc1)OC (centres undefined) | nt | -24% | -13% | nt | nt | 5%
O=C(Nc1ccccc1)N1CCCC2(CCN(S(=O)(=O)c3ccccc3)CC2)C1 | nt | nt | -1% | -5% | nt | ?

Source: PubChem (National Center for Advancing Translational Sciences (NCATS))
